This note sets out measurements from PubChem BioAssay (Tox21).

Where “and” joins values, the source holds several entries; their conditions need not be identical. Identical values can stand only once. Results filed as inconclusive are left out. Calls of active or inactive are those of the source. Calls follow the shape of the dose curve; as a rule, active = well fitted cell-killing curve with a large enough effect in the repeat runs; inconclusive = weak or mixed curves, or effect the other way; inactive = no such curve, though single readings can be large or run the other way.
Potency is read from the fitted curve at half-maximal effect.

The test can be described thus: qHTS assay for identifying genotoxic compounds that show differential cytotoxicity against isogenic chicken DT40 cell lines with known DNA damage response pathways - wild type cell line (AID 743012). Also: nearly all actives have a fitted effect of over 60% in size. The following applies: DT40 wild type chicken cells viability, CellTiter-Glo, 40 h; series mostly up to 68.4 µM. The text has this:
U.S. Tox21 Program National Center for Advancing Translational Sciences [NCATS] NIH Chemical Genomics Center [NCGC] U.S. Environmental Protection Agency [EPA] National Institutes of Environmental Health Sciences [NIEHS] National Toxicology Program [NTP] U.S. Food and Drug Administration [FDA] Tox21 Assay Overview: DNA repair pathways play a critical role in cellular homeostasis by repairing DNA damage induced by endogenous processes and xenobiotics. Isogenic chicken DT40 cell lines deficient in different DNA repair pathways can be used to identify genotoxic compounds and aid in characterizing the nature of the DNA damage induced. Two DNA repair-deficient cell lines with disrupted genes, Rad54/Ku70 or Rev3, were used to screen the Tox21 10K compound library. Possible genotoxicity was based on the presence of a significant increase in cytotoxicity in one or more of the DNA repair-deficient cell lines compared to that observed in the parental DNA repair-proficient cell line. CellTiter Glo viability assay (Promega, Madison, WI) was used to measure cell viability in these cells after compound treatment. This assay includes the data from the wild type cell line.
Tox21 Assay Protocol Summary: 300 DT40 wild type cells in 5 uL/well were dispensed into white, solid-bottom 1536-well plates using a Multidrop Combi (ThermoFisher Scientific, Waltham, MA) dispenser. After the assay plates were incubated at 37 C/5% CO2 for approximately 0.5 hour, 23 nL of compounds dissolved in DMSO, positive controls or DMSO only was transferred into the assay plate by a pintool work station (Kalypsys, San Diego, CA). The assay plates were incubated at 37 C/5% CO2 for 40 hours. After 5 uL per well of CellTiter-Glo reagent was added into each well of the assay plates, the plates were incubated for 30 min at room temperature and the luminescence intensity of the plates was measured using a ViewLux (PerkinElmer, Shelton, CT) plate reader.
On to `C/C=C/C(=O)Oc1c(CCCCCC(C)C)cc([N+](=O)[O-])cc1[N+](=O)[O-]`, for which the Potency is 3.44 µM (active). Then `Cc1cccc(C)c1NC(=O)CN1CCN(CCCC(c2ccc(F)cc2)c2ccc(F)cc2)CC1`, with 4.03 µM (active); and `S=C(SSSSSSC(=S)N1CCCCC1)N1CCCCC1`, with 0.674 µM (active). In the case of `CCCCCCCCCC(=O)N(C)C` it was “inactive”.

`CC(C)(c1cc(Br)c(OCCO)c(Br)c1)c1cc(Br)c(OCCO)c(Br)c1`: the Potency is 7.52 µM (active).

On to `Clc1ccccc1CN1CCc2sccc2C1`, for which the Potency is 23.7 µM (active).

In the case of `CCCCCCCCCCCCCOP(=O)(O)O`, the Potency entry is “inactive”.

As for `Clc1ccc(C(Cn2ccnc2)OCc2c(Cl)cccc2Cl)c(Cl)c1` (stereo not given), the Potency is 11.4 µM (active). Then `Clc1ccc(C(Cn2ccnc2)OCc2ccsc2Cl)c(Cl)c1` (stereo not given), with 7.5 µM (active); and `NCCCCCCNCCCCCCN`, with 7.57 µM (active); and `O=C(O)CC(=O)O`, with “inactive”.

On to `C=CCCCCCCC=C`, for which the Potency entry was “inactive”. Then `CN(C)CCCN1c2ccccc2CCc2ccccc21`, with 13.3 µM (active) and 8.63 µM (active); and `C[C@H]1O[C@@H](O[C@H]2[C@@H](O)C[C@H](O[C@H]3[C@@H](O)C[C@H](O[C@H]4CC[C@@]5(C)[C@H](CC[C@@H]6[C@@H]5C[C@@H](O)[C@]5(C)[C@@H](C7=CC(=O)OC7)CC[C@]65O)C4)O[C@@H]3C)O[C@@H]2C)C[C@H](O)[C@@H]1O`, with 596 nM (active) and 344 nM (active) and 854 nM (active). In the case of `CC(=O)OC(OC(C)=O)c1ccc([N+](=O)[O-])o1` it was 19.7 µM (active); in that of `CCCCCCCC/C=C\CCCCCCCC(=O)N(C)CC(=O)O`, 21.7 µM (active); in that of `O=C1Nc2ccc(Cl)cc2[C@@](C#CC2CC2)(C(F)(F)F)O1`, 26.6 µM (active). Then `CNC(=S)NN`, with 7.7 µM (active). Turning to `CC1=C(/C=C/C(C)=C/C=C/C(C)=C\C=O)C(C)(C)CCC1`, the Potency was 14.5 µM (active). In the case of `CC(NCCC(c1ccccc1)c1ccccc1)c1ccccc1` (stereo not given) it was 2.98 µM (active); in that of `CCCCN(CCCC)CCC(O)c1cc2c(Cl)cc(Cl)cc2c2cc(C(F)(F)F)ccc12` (stereo not given), 11.4 µM (active); in that of `CC1=C(/C=C/C(C)=C/C=C/C(C)=C/C(=O)Nc2ccc(O)cc2)C(C)(C)CCC1`, 9.44 µM (active) and 22.2 µM (active).

Turning to `C[C@@]12C(=O)OC(=O)[C@]1(C)C1CCC2O1`, the Potency result is “inactive”.

As for `O[C@@H](c1cc(C(F)(F)F)nc2c(C(F)(F)F)cccc12)[C@H]1CCCCN1`, the Potency is 4.73 µM (active).

Consider `Cc1c(C)n(Cc2ccccc2)c2ccc(C(=O)OCCN(C)C)cc12`, for which the Potency was 3.76 µM (active). Then `CCC(C)(C)c1cc(O)c(C(C)(C)CC)cc1O`, with 17.2 µM (active); and `O=C(Nc1ccc(Cl)cc1)Nc1ccc(Cl)c(C(F)(F)F)c1`, with 4.22 µM (active).

For the compound `CCCCCCCCCCCCCCNCCO`, the Potency is 11.9 µM (active). For the compound `CC(CN(C)C)CN1c2ccccc2CCc2ccccc21` (stereo not given), the Potency was 11.4 µM (active). On to `CCCCCCCC/C=C/CCCOC(C)=O`, for which the Potency result is “inactive”. Then `N#CSCSc1nc2ccccc2s1`, with 0.864 µM (active); and `CCCCCCCCCCCCCC[n+]1ccccc1`, with 0.122 µM (active); and `Cc1ccc(N)cc1O`, with 30.6 µM (active). `Cc1cc2c(C(C)C)c(O)c(O)c(C=O)c2c(O)c1-c1c(C)cc2c(C(C)C)c(O)c(O)c(C=O)c2c1O`: the Potency is 10.6 µM (active). Then `CCc1ccc(O)c(C(C)(C)C)c1`, with 43.3 µM (active); and `Oc1ccc(-c2ccccc2)c(Cl)c1`, with “inactive”. Then `Cc1nc(Nc2ncc(C(=O)Nc3c(C)cccc3Cl)s2)cc(N2CCN(CCO)CC2)n1`, with 5.96 µM (active). In the case of `CCN(CC)CCCN(c1ccccc1)C1Cc2ccccc2C1` it was 0.531 µM (active); in that of `C/C=C/C=N/NC(=O)c1ccncc1`, “inactive”. As to `CCCCCCCOC(=O)c1ccc(O)cc1`, the Potency entry was “inactive”.
